Whole data set: some 110,000 compounds, median “z-score” near -0.1, cut for the highest 2% near 2. The full list was thinned out, with the highest values kept by preference. Active and inactive are the calls of the source.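 How the source made its calls: active means z-score in the third read window above 3 or below -3; inactive means the rest.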
Molecular target: Metabotropic glutamate receptor 8 (Rattus norvegicus) (UniProt P70579)
Assay: mGluR8 Gi/Go-coupled signaling modulation – cell-based, rat, thallium flux, HTS, primary screen (AID 488969)
Conditions: HEK293 rat mGluR8, GIRK (G protein-gated inwardly rectifying potassium channel) thallium flux, FluoZin2; at 10 µM; stronger effect = higher value; submaximal glutamate (EC20) added with thallium

Sequence of Metabotropic glutamate receptor 8 (Rattus norvegicus) (P70579 whole entry, looked up): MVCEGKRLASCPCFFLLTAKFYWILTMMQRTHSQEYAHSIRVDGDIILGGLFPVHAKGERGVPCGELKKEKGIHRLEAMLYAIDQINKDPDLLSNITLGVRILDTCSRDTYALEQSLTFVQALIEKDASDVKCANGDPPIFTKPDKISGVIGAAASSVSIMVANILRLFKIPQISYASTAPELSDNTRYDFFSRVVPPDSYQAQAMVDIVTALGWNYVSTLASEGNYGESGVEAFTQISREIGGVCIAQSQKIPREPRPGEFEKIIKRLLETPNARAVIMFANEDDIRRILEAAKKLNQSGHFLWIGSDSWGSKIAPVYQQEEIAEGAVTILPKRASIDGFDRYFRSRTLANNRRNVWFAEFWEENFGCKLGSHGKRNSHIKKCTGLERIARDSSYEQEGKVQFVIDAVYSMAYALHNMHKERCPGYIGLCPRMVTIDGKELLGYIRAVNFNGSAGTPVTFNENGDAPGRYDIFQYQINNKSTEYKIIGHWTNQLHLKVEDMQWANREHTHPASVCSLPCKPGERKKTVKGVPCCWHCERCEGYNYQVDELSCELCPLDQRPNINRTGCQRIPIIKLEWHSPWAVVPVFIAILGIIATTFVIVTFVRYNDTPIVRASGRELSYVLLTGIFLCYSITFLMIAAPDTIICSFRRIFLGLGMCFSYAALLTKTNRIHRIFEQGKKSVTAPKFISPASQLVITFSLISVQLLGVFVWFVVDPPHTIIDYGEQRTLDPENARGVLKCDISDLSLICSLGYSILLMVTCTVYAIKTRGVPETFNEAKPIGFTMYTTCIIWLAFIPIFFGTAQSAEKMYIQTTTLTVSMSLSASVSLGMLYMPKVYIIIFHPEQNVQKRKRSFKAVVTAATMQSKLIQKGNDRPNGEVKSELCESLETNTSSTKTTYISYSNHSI

Row | SMILES | z-score
1 | CC(C)(C)c1ccc(OCc2ccc(C(=O)N/N=C/c3ccc([N+](=O)[O-])cc3)o2)cc1 | -0.4
2 | CS(=O)(=O)N(CC(=O)N1CCN(Cc2ccc3c(c2)OCO3)CC1)Cc1ccc(Cl)cc1 | 0.174
3 | COC(=O)c1cc(=O)n(CCc2ccc(OC)cc2)c(=Nc2ccc(F)c(Cl)c2)s1 | 9.49 (active)
4 | O=C(Nc1ccc(Br)cc1)c1ccc(N2C(=O)C3CC=CCC3C2=O)cc1 (configuration not stated) | 0.106
5 | COc1ccc(N(CC(=O)NCc2ccccc2OC)S(=O)(=O)c2c(C)nn(C)c2C)cc1 | -0.153
6 | CCOC(=O)c1c(C)oc2ccc(O)c(CN(C)C)c12 | 0.911
7 | CCCC12CN3CCN(CC(C3)/C1=N\NC(=O)Nc1ccccc1)C2 | -0.242
8 | COc1ccccc1/C=C/C(=O)NC(=S)N(C)C1CCCCC1 | 4.46 (active)
9 | O=C(NC(=S)Nc1ccc(S(=O)(=O)NC2CCCCC2)cc1)c1cccs1 | 0.16
10 | O=C(O/N=C\c1ccc(N2CCCCC2)c([N+](=O)[O-])c1)c1cccc(Cl)c1 | -0.494
11 | COc1ccccc1N1CCN(CCCC(=O)c2ccc(F)cc2)CC1 | -0.123
12 | COc1ccc(CCNC(=O)c2sc3ccccc3c2Cl)cc1OC | -0.565
13 | O=C(N/N=C/c1ccc(Sc2ccccn2)o1)c1cc2ccccc2cc1O | 6.43 (active)
14 | O=C1CN(c2ccccc2Cl)C(=O)CN1c1ccccc1Cl | 0.348
15 | CNC(=O)CCSc1ccc(C)cc1 | 1.02
16 | O=C(CSc1cccc2cccnc12)OCC(=O)c1ccc(Br)cc1 | -0.113
17 | O=C(NC1CCCC1)C(c1cccnc1)N(C(=O)c1csnn1)C1CCCC1 (configuration not stated) | -0.145
18 | COc1ccc(N(CC(=O)NCCC2=CCCCC2)S(C)(=O)=O)cc1OC | 0.274
19 | O=C(NNc1c2ccccc2nc2ccccc12)c1ccc(O)cc1O | 0.0188
20 | CC1CCCC(C)N1CCCNC(=O)c1cc2c(=O)n(C)c3ccccc3c2n1C (configuration not stated) | 2.79
21 | Cc1ccccc1C(=O)NNC(=O)c1ccc(F)cc1 | 0.0481
22 | CC(C)(C)Nc1nc(NN)nc(NC(C)(C)C)n1 | -0.766
23 | COC(=O)Cn1c(=NC(=O)c2ccc(OC)c(OC)c2)sc2cc(OC)ccc21 | -0.167

Row | SMILES | z-score
24 | CC(NS(=O)(=O)c1ccc(Cl)cc1)C(=O)NCc1ccco1 (configuration not stated) | 0.0263
25 | C=CCn1c(SCCOC)nc2c1c(=O)[nH]c(=O)n2C | -0.444
26 | Cc1nc(CS(=O)c2ccc(Cl)cc2)cc(NCc2ccc(Cl)cc2Cl)n1 (configuration not stated) | 0.31
27 | CCCCSc1nc(N)c(NC(=O)c2ccco2)c(=O)[nH]1 | 3.07 (active)
28 | CCC/C(=N\NC(=O)c1csc(C)c1C)c1cccs1 | 0.475
29 | CCOc1ccc2nc(SCc3ccccc3C#N)sc2c1 | -0.141
30 | O=C(CSCC(=O)N1CCCCC1)Nc1nc(-c2ccc(Cl)s2)cs1 | 2.68
31 | O=C(COC(=O)C1CCN(S(=O)(=O)c2ccc3c(c2)OCCO3)CC1)Nc1cc(C(F)(F)F)ccc1Cl | -0.303
32 | CC(=O)Nc1ccc(C(=O)NNC(=O)CCc2ccccc2)cc1 | -0.185
33 | CCn1c(=N)n(CCOc2ccc(OC)cc2)c2ccccc21 | -0.158
34 | CCC(CC)c1nnc(NC(=O)C2COc3ccccc3O2)s1 (configuration not stated) | 3.82 (active)
35 | CCC(CC)c1nnc(NC(=O)c2ccc3ccccc3n2)s1 | 11.4 (active)
36 | Cc1sc(NC(=O)c2cc(-c3ccc(Cl)cc3)nc3ccccc23)c(C(N)=O)c1C | -0.126
37 | COCCCNC(=O)/C(=C\c1cccn1C)NC(=O)c1cccs1 | 0.0671
38 | CC(OC(=O)CCCN1C(=O)c2ccccc2C1=O)C(=O)Nc1ncc(Cl)cc1Cl (configuration not stated) | 2.08
39 | COc1ccc(OCc2nc3ccc(S(=O)(=O)Nc4ccccc4Cl)cc3[nH]2)cc1 | -0.822
40 | Cc1ccc(Oc2ncc(CN3CC(C)OC(C)C3)s2)cc1 (configuration not stated) | -0.107
41 | Cc1ccc(O)c(C(=O)/C=C/c2ccc3c(c2)OCCCO3)c1 | 0.653
42 | O=C(N/N=C/c1c(Cl)cccc1Cl)c1ccc(F)cc1 | -0.476
43 | Oc1oc(-c2cccc3ccccc23)nc1/C=N/c1nccs1 | 7.77 (active)
44 | CCOCCCNC(=O)Cc1c(C(=O)O)[nH]c2ccc(Cl)cc12 | 0.12
45 | Cc1cc2cc(C)c3nnc(SCC(=O)N4CCc5ccccc54)n3c2cc1C | -0.31
46 | COc1ccc(S(=O)(=O)N2CCOCC2)cc1NC(=O)c1ccccc1-c1ccc(C(F)(F)F)cc1 | -0.207

Row | SMILES | z-score
47 | CCOc1cc(/C=C2/NC(=O)N(CC(=O)Nc3cccc(C)c3)C2=O)ccc1O | -0.784
48 | CC(C(=O)Nc1ccc([N+](=O)[O-])cc1)N1CCN(C/C=C/c2ccccc2)CC1 (configuration not stated) | -0.146
49 | CCOC(=O)Nc1sc2c(c1C#N)CCC(C)C2 (configuration not stated) | -0.505
50 | c1ccc(COc2cccc(CNn3cnnc3)c2)cc1 | -0.177
51 | CCCCNC(=S)N=Nc1c(O)n(Cc2ccccc2)c2ccccc12 | 3.24 (active)
52 | O=c1c2cc(Br)ccc2nc(-c2cccc(C(F)(F)F)c2)n1O | 10.5 (active)
53 | Cc1cc(-c2n[nH]c(=S)n2/N=C/c2ccc(Br)s2)n[nH]1 | 4.55 (active)
54 | COc1cccc(-c2noc(C3CCCN(S(=O)(=O)c4cccc(Cl)c4C)C3)n2)c1 (configuration not stated) | 0.354
55 | C=CCn1c(N)c(C(=O)Nc2ccc(C)c(C)c2)c2nc3ccccc3nc21 | 0.661
56 | COc1cccc(OCC(=O)N(Cc2nc(-c3ccc(Cl)cc3)no2)C(C)C)c1 | 0.0492
57 | Cc1cccc2cc(CN(Cc3cccs3)C(=S)NCC3CCCO3)c(=O)[nH]c12 (configuration not stated) | -0.229
58 | S=c1[nH]nc(-c2ccccc2)n1/N=C/C=C/c1ccco1 | 0.28
59 | C=CCNC(=O)C(=O)N/N=C/c1ccco1 | 0.424
60 | COC(=O)c1ccc(C(=O)OC)c(NC(=O)COC(=O)CC2CC3CCC2C3)c1 (configuration not stated) | -0.338
61 | CCC(=O)Nc1nc(-c2ccc3c(c2)OCCO3)cs1 | -0.0358
62 | C=CCn1c(-c2ccc(S(=O)(=O)N3CCOCC3)cc2)csc1=Nc1ccccc1 | 0.017
63 | Cc1cc(C)cc(C(=O)N2CCCCCC2)c1 | 0.076
64 | CN(C)c1ccc(NC(=O)c2ccc([N+](=O)[O-])cc2Cl)cc1 | -0.282
65 | CCOC(=O)COc1ccc(S(=O)(=O)NCc2cccnc2)cc1 | 0.014
66 | COC(=O)Cc1[nH]nc2c1C(c1c[nH]c3ccccc13)C(C#N)=C(N)O2 (configuration not stated) | -0.415
67 | Oc1c(Cl)cc(Cl)c2c1NCCC2 | 5.54 (active)

Source: PubChem BioAssay AID488969 (Vanderbilt High Throughput Screening Facility, 2010)
